The campaign covered roughly 1,200 compounds. About 30 (2%) were called active. Roughly 23% stayed inconclusive and do not appear here. Calls come from the whole dose curve; as a rule, active = well fitted inhibition curve with a large enough effect; inconclusive = small, poorly fitted or top-dose-only effect; inactive = flat fitted curve, though single readings scatter. The sample as a whole holds a higher share of actives than the screen did.
Target: Single-stranded DNA cytosine deaminase (Homo sapiens) (UniProt Q9GZX7)
Test: Confirmatory qHTS assay for inhibitors of Activation Induced Cytidine Deaminase (AID): AID signals
Conditions: recombinant AID, FRET deamination/UDG coupled fluorescence, 4 h; series mostly up to 115 µM; activity, negative = inhibition: at the top concentration
Summary of the method: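 Read 1 (AID) was measured at 540 ex/590 em after a 30 min NaOH step. The reaction was AID (1 uM, 4/3x stock) with UDG, compound at final 7.32 nM - 114 uM for 10 min, then DJC20/DJC23 substrate for 4 hr at room temperature. A UDG read at 560/665 serves as counterscreen.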
% is set by controls: 0 for no effect and ±100 for the full control effect; potency is the fitted concentration of half-maximal effect.

Single-stranded DNA cytosine deaminase (Homo sapiens), sequence (Q9GZX7 whole entry, looked up): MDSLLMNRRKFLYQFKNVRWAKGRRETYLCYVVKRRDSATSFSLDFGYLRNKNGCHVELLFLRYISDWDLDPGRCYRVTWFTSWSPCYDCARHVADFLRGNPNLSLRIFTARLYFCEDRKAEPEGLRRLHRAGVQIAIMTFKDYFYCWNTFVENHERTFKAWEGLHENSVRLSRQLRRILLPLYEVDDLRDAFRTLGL

activity, negative = inhibition, inactive:
COc1ccc(C(=O)c2sc3nc4c(c(C(F)(F)F)c3c2N)CN(C(C)=O)CC4)cc1OC 6.76%, Cc1ccc(CN(Cc2ccco2)C(=O)c2ccccc2Br)o1 -10.6%, CCc1cnc2c(c1SCc1ccccc1C)c(=O)n(C)c(=O)n2C -3.91%, Cc1nc2nc(SCC(=O)N(C)Cc3ccccc3)nn2c(C)c1Cc1ccccc1Cl -17.7%, Cc1cc(Nc2cccc(F)c2)n2nc(-c3ccco3)nc2n1 7.61%, Cc1ccc(C)c(N2CCN(C(=O)Cn3nc(Cc4cccnc4)c4ccccc4c3=O)CC2)c1 -7.71%, O=C(c1noc2c1CCCCC2)N1CCN(c2ccc(Cl)cc2)CC1 -0.744%, Cc1ccc(N(CC(=O)N2CCN(c3cc(C)ccc3C)CC2)S(=O)(=O)c2c(C)nn(C)c2C)cc1 -24.2%, CCCCOc1ccc(C(=O)NCC(c2ccc(Cl)cc2)N2CCOCC2)cc1 (centres undefined) -2.89%, COc1ccc(NC(=O)CSc2nc3nc(C)c(Cc4ccccc4)c(C)n3n2)cc1OC -21.6%, CCN(CC)CCCNC(=O)c1ccc2c(c1)sc1nc(-c3ccc(C)cc3)cn12 -24.7%, CCc1ccc(-n2c(SCc3nc(-c4cc(OC)ccc4OC)no3)nnc2-c2ccccc2)cc1 -19%, CCOC(=O)C1CCN(c2nc3c(S(=O)(=O)c4ccccc4)nnn3c3ccsc23)CC1 -6.88%, Cc1cc2c(cc3c(SCc4ccc(Cl)cc4)nnc(C)n32)o1 -7.73%, CCc1nnc(SCc2cccc(F)c2)c2cc3sc(C)cc3n12 -18.8%, Cc1cccc(N(CC(=O)NCCSCc2cccc(Cl)c2)S(=O)(=O)c2ccccc2)c1C -3.57%, COc1ccccc1N1CCN(C(=O)c2cc3ccc4ccc(C)[nH]c4c3n2)CC1 3.08%, COc1ccc(C)cc1NC(=O)c1c(C)oc2ncn(CC(C)C)c(=O)c12 -3.76%, Nc1ccc2oc(Cc3ccc(Cl)cc3)nc2c1 24.6%, COc1ccc2c(C)cc(SCC(=O)Nc3nsc(-c4ccc(C(C)(C)C)cc4)n3)nc2c1 -8.76%, CCc1ccc(OCC(=O)N(Cc2ccc(Cl)cc2)C2CCS(=O)(=O)C2)cc1 (centres undefined) -5.69%, Cc1nn2c(=O)cc(COC(=O)c3ccc(NC(=O)C4CCCCC4)cc3)nc2s1 -2.33%, O=C(NCc1ccccc1Cl)c1ccc2c(O)c(S(=O)(=O)c3ccccc3)c(=O)[nH]c2c1 -12.7%, CCOc1ccc(-c2nn(-c3ccccc3)cc2C2NC(=O)NC(C)=C2C(=O)OC(C)C)cc1C (centres undefined) -12.4%, N#C/C(=C\c1ccc(-c2cc(Cl)ccc2Cl)o1)C(=O)Nc1cccc2ncccc12 -28.6%, Cc1ccc2c(c1)c(=O)c(C(=O)c1ccccc1)cn2Cc1ccccc1F -20.4%, CC1CCN(S(=O)(=O)c2ccc3c(c2)c(=O)c(C(=O)NC(C)c2ccccc2)cn3C)CC1 (centres undefined) -15%, O=C(CCCCCn1c(=O)[nH]c2ccccc2c1=O)NCc1ccc(Cl)cc1 9.51%, Cn1nc(-c2ccc(C(=O)Nc3ccc(F)cc3)cc2)c2ccccc2c1=O -28.5%, CC(=O)c1ccc(NC(=O)C2CCN(c3nnc(C)c4c(C)n(-c5ccccc5)nc34)CC2)cc1 -29.1%, O=C(NCCn1cc(SCc2ccc(C(F)(F)F)cc2)c2ccccc21)c1cccs1 7.38%, CCOc1ccc(-c2noc(CSc3nnc(Cc4ccccc4)n3-c3ccc(F)cc3)n2)cc1 -19.5%, CCc1ccccc1NC(=O)CN(c1ccccc1OC)S(=O)(=O)c1ccc(C)cc1 -5.91%, Cc1cccc(-n2cnc3cc(C(=O)NCc4ccccc4Cl)ccc32)c1 -7.99%, COC(=O)c1ccc(OCC2c3cc(OC)c(OC)cc3CCN2C(=O)c2cccc(C)c2)cc1 (centres undefined) -7.23%, O=C(NCCc1ccccc1)c1sc2ncccc2c1-n1cccc1 -19.5%, Cc1cccc(C)c1NC(=O)CS(=O)(=O)c1nc(-c2ccc(Cl)cc2)cn1-c1ccccc1 -7.27%, CC1CCCCN1C(=O)CSc1nc2ccccc2nc1Cc1ccccc1 (centres undefined) -15.5%, Cc1ccc(C)c(N2CCN(C(=O)c3cc(S(=O)(=O)N4CCC(C)CC4)cn3C)CC2)c1 -14.5%, CCOc1ccc(CCNC(=O)c2nc(-c3cccc(F)c3)n3c2CCCCC3)cc1OCC -12%, CN(C)CCNc1ncnc2c1cnn2-c1cccc(Cl)c1 -20.9%, COc1ccccc1C(=O)Oc1c(Sc2ccccc2)c(C)nn1-c1ccccc1 3.97%, COc1ccc(CNCCC(c2ccccc2)c2ccc3c(c2)OCO3)cc1 (centres undefined) -14.1%, Cc1ccccc1Nc1c(-c2ccc(N3CCOCC3)cc2)nc2ccccn12 3.96%, Cc1ccc(C)c(N(C)C(=O)C2CCN(c3ncnc4c3nc3n4CCCCC3)CC2)c1 -0.379%, CCCCCn1c(CCCNC(=O)c2cccc(C)c2)nc2ccccc21 -19.1%, Cc1ccc(Nc2c3c(nc4nc(-c5cccs5)nn24)CCCC3)cc1F -24.6%, Cc1ccc(Cn2cc(S(=O)(=O)c3ccc(C)cc3)c(=O)c3cc(F)c(N4CCCC4)cc32)cc1 -1.5%, CCCOc1ccc(-c2nn(-c3ccccc3)cc2C2NC(=O)NC(C)=C2C(=O)OC(C)C)cc1 (centres undefined) -11.1%, Cc1ccc(C)c(C(=O)N2CCC(c3nc4c(nnn4Cc4ccccc4)c(=O)[nH]3)CC2)c1 -19.8%, CCOC(=O)C1=C(CN(CC)Cc2ccccc2)NC(=O)NC1c1ccc(Cl)cc1 (centres undefined) -14%, CCc1ccc(CN(Cc2ccco2)c2cnc(S(C)(=O)=O)nc2C(=O)Nc2ccc(C)c(Cl)c2)cc1 -7.49%, COc1ccc(-c2nc3c(c(SCC(=O)Nc4ccc(C(=O)O)cc4)n2)Cc2ccccc2O3)cc1 10.8%, FC(F)(F)c1cccc(N2CCN(Cc3nnc(-c4ccc5c(c4)OCO5)o3)CC2)c1 -14.7%, COc1ccc(NCc2nc3ccccc3n2CCOc2ccccc2C)cc1 -11.3%, O=C(NCCc1ccccc1)c1nc(-c2ccc(Cl)cc2)n2c1CCCCC2 -11.3%, CCN1C(=O)c2ccccc2S(=O)c2ccc(C(=O)N3CCN(c4cccc(C)c4)C(C)C3)cc21 (centres undefined) -22.1%, Cc1cccc(NC(=O)CCn2nc(-c3ccccc3)c3ccccc3c2=O)c1 -19.9%, CCc1ccc(NC(=O)c2ccc3c(O)c(S(=O)(=O)c4ccccc4)c(=O)[nH]c3c2)cc1 -17.9%, CCn1cc2nc(SCC(=O)Nc3ccccc3C(F)(F)F)n(Cc3ccc(C)cc3)c(=O)c2n1 -22.9%, COC(=O)c1cc(Cl)ccc1NC(=O)CSc1ncc(S(=O)(=O)c2ccc(Br)cc2)c(=O)[nH]1 -7.72%, CC1=C(C(=O)NCc2cccc(Cl)c2)C2(CCCCCC2)OC1=O 1.97%, COc1ccc(C2C=C(c3ccccc3)Nc3nc(NS(=O)(=O)c4ccccc4)nn32)cc1 (centres undefined) -23.7%, Cc1ccc(-c2ccc(=O)n(CC(=O)Nc3ccc(C)cc3Cl)n2)cc1 -24.2%, O=c1cc2nc(-c3cccs3)nc(SCCOc3ccc(Cl)cc3)n2[nH]1 -10.7%, Cc1ccc2nc(Cl)c3cc(C(=O)N4CCCCC4C)sc3c2c1 (centres undefined) -7.66%, COc1cccc(CNC(=O)c2oc3c(c2C)-c2nn(Cc4cccc(Cl)c4)cc2CC3)c1OC 14.5%, Cc1ccccc1OCc1nnc(SCc2cc(=O)c3ccc(C)c(C)c3[nH]2)n1C -24.7%, C=Cc1ccc(CSc2nc(-c3ccc(OC)cc3)nc3c2Cc2c(CO)cnc(C)c2O3)cc1 -8.87%, CCC(=O)Oc1c(Sc2ccc(Cl)cc2)c(C)nn1-c1ccccc1 5.67%, Cc1ccc(C)c(Cn2nc(-c3cc(C)ccc3C)ccc2=O)c1 -23.4%, Cn1c(=O)c2c(-c3ccc(Br)cc3)n(CCc3ccccc3)cc2n(C)c1=O -16.2%, COc1ccc(S(=O)(=O)N(CC(=O)NC(C)c2ccccc2)c2ccc(C)cc2)cc1OC (centres undefined) 1.71%, Cc1ccccc1C(=O)Nc1sc2c(c1C(=O)O)CCC(C(C)(C)C)C2 (centres undefined) -5.24%, Fc1ccc(Cn2c(-c3cccc(Br)c3)nc3ccccc32)cc1 -17.1%, O=C(Cc1ccccc1F)N1CCC(c2nc3c(nnn3Cc3cccc(Cl)c3)c(=O)[nH]2)CC1 -11.7%, CC(C)(C)c1ccc(C(=O)N2CCCC(c3nc4c(nnn4Cc4cccc(F)c4)c(=O)[nH]3)C2)cc1 (centres undefined) -4.66%, Cc1cccc(CSc2ccc3nnc(CCNS(=O)(=O)c4ccccc4)n3n2)c1 -23.8%, Cc1ccc(C(=O)Nc2ccccc2C(=O)O)cc1S(=O)(=O)N1CCCCCC1 -18.5%, Cc1ccccc1NC(=O)c1ccc(N(Cc2ccccc2)S(C)(=O)=O)cc1 0.827%

Potency, active:
Cc1ccc(C(=O)Nc2ccc(S(=O)(=O)O)c3cc(S(=O)(=O)O)cc(S(=O)(=O)O)c23)cc1NC(=O)c1cccc(NC(=O)Nc2cccc(C(=O)Nc3cc(C(=O)Nc4ccc(S(=O)(=O)O)c5cc(S(=O)(=O)O)cc(S(=O)(=O)O)c45)ccc3C)c2)c1 1.12 µM, CC(=O)Nc1ccc(S(=O)(=O)Nc2nc3n(n2)C(c2ccccc2)C=C(c2ccc(Cl)cc2)N3)cc1 (centres undefined) 39.8 µM, CC(=O)O[C@H]1C[C@@H]2CC[C@@H]3[C@H](CC[C@@]4(C)[C@H]3C[C@H]([N+]3(C)CCCCC3)[C@@H]4OC(C)=O)[C@@]2(C)C[C@@H]1[N+]1(C)CCCCC1 17.8 µM, Cc1cc(OCCCSc2nc(-c3ccc(C(C)(C)C)cc3)nc3cc(=O)[nH]n23)ccc1Cl 31.6 µM, CC(=O)[C@]1(O)Cc2c(O)c3c(c(O)c2[C@@H](O[C@H]2C[C@H](N)[C@H](O)[C@H](C)O2)C1)C(=O)c1ccccc1C3=O 5.62 µM, Cc1cc2c(C(C)C)c(O)c(O)c(C=O)c2c(O)c1-c1c(C)cc2c(C(C)C)c(O)c(O)c(C=O)c2c1O 31.6 µM, OCC1O[C@H]([S-])[C@H](O)[C@@H](O)[C@@H]1O.[Au+] (some centres undefined) 12.6 µM, CCN(CC)CCNC(=O)c1ccc2c(=O)n3nc(Nc4cccc(Cl)c4C)sc3nc2c1 50.1 µM, CC(C)(C)c1ccc(S(=O)(=O)c2cnc(SCC(=O)Nc3ccc(F)c(Cl)c3)[nH]c2=O)cc1 35.5 µM

From PubChem BioAssay AID1347434 (National Center for Advancing Translational Sciences (NCATS), 2020)
